# PubChem BioAssay (NCATS)
# Results filed as inconclusive are left out. Where a call stands in place of a potency, no number is given. Calls of active or inactive are those of the source. Unless noted, the call rests on the fitted dose curve; in most records, active means well fitted curve in the direction sought with a large enough effect; inconclusive means small, poorly fitted or top-dose-only effect, or another doubt; inactive means no such curve, though single readings can be large; an effect the other way counts as inactive or inconclusive. Where a SMILES comes first, the peptide text is derived from it.
# What was measured:
# [1] = qHTS to identify inhibitors of the type 1 interferon - major histocompatibility complex class I in skeletal muscle: primary screen against the NCATS Mechanism Interrogation Plate v5.0 (MIPE) Libary (AID 1347411); further: nearly all actives have a fitted effect of over 65% in size
# Method in brief: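 Luminescence from HiBiT-tagged endogenous HLA-B*08:01 served as the MHC class I read-out. CRISPR-engineered C25cl48 human myoblasts received 4.0 ng/ml IFN-beta plus compound for 24 hrs, with an 11-point, 1:3 series topping at 46 uM final.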
# [2] = Primary qHTS for inhibitors of nuclear receptor binding SET domain protein 2 (NSD2) in an isogenic RCH-ACV NSD2 p.E1099K mutant (9B) (AID 1645876); further: nearly all actives have a fitted effect of over 70% in size
# [3] = Primary qHTS for inhibitors of nuclear receptor binding SET domain protein 2 (NSD2) in an RCH-ACV wild type WT cells (2C) (AID 1645877); further: nearly all actives have a fitted effect of over 70% in size
# [4] = molecular target: Glutathione peroxidase 1 (Homo sapiens) (UniProt P07203); assay: Primary qHTS Assay for Inhibitors of Recombinant Selenoprotein Glutathione Peroxidase 1 (GPX1) (AID 1845191); further: nearly all actives have a fitted effect of over 65% in size
# Method in brief: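 Recombinant GPX1 (10 nM final) was preincubated with compound for 30 min at room temperature, then reacted with 1 mM GSH, 0.5 mM CHP, 0.5 mM NADPH and 100 nM glutathione reductase; NADPH fluorescence (340/450 nm) was read at 0 and 15 min.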
# [5] = molecular target: Phospholipid hydroperoxide glutathione peroxidase GPX4 (Homo sapiens) (UniProt P36969); assay: Primary qHTS Assay for Inhibitors of Recombinant Selenoprotein Glutathione Peroxidase 4 (GPX4) (AID 1845192); conditions: outcome: dose series up to 50 µM unless noted; further: nearly all actives have a fitted effect of over 65% in size
# Method in brief: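 GR-coupled readout: 100 nM GR, 1 mM GSH, 0.5 mM NADPH; NADPH fluorescence (ex 340/em 450 nm) read at t=0 and after 15 min RT. GPX4 200 nM, preincubated 30 min with compound; substrate 0.5 mM CHP.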
# [6] = qHTS drug screen for cell cycle checkpoint inhibitors in PARPi-resistant BRCA-mutant ovarian cancer cell lines. (AID 1963452; calls by dose curve); conditions: PEO1/OlaR viability, CellTiter-Glo luminescence, 96 h; for Z-AUC: stronger effect = lower value
# Method in brief: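 PEO1, PEO4 and PEO1/OlaR ovarian cancer cells, 600 per well, exposed 96 h at 37C to a dilution series. Viability read by CellTiter-Glo luminescence, normalized to DMSO and empty wells; activity summarized as Z-AUC.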
# [7] = measured here: PEO1 parental Z-AUC
# Potency means the concentration at half of the fitted maximal effect.
# Phospholipid hydroperoxide glutathione peroxidase GPX4 (Homo sapiens), sequence (P36969 whole entry, looked up): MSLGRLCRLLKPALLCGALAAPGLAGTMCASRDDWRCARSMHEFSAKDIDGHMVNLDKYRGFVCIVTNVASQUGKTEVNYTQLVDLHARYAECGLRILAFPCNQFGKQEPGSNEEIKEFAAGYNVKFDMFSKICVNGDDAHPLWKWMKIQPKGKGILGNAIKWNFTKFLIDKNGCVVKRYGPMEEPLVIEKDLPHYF
# Glutathione peroxidase 1 (Homo sapiens), sequence (P07203 whole entry, looked up): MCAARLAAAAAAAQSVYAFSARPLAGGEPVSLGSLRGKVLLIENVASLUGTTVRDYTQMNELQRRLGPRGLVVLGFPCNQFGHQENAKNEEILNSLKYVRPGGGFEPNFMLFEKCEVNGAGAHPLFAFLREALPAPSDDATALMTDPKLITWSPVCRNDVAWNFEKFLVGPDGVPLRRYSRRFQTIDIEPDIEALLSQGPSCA
Structure (SMILES),Potency [1],Potency [2],Potency [3],Potency [4],Potency [5],Z-AUC [6],"Z-AUC [6, 7]",Z-AUC ([6]; measured here: PEO4 Z-AUC),Potency [6]
C[C@]12CC[C@H](O)CC1=CC[C@@H]1[C@@H]2CC[C@]2(C)C(c3cccnc3)=CC[C@@H]12,inactive,inactive,inactive,inactive,inactive,0.978 (inactive),0.324,0.672,–
CC(C)n1c(=O)cc(N[C@@H](C)c2ccccc2)[nH]c1=O,inactive,inactive,inactive,inactive,inactive,-0.0266 (inactive),0.859,1.05,–
CC(C)(C)C(=O)N1N=CC[C@H]1c1ccccc1,inactive,inactive,inactive,inactive,inactive,-0.69 (inactive),-0.909,-0.663,–
N#Cc1ccnc(N2C(=O)CC[C@H]2C(=O)N(c2cncc(F)c2)C(C(=O)NC2CC(F)(F)C2)c2ccccc2Cl)c1 (stereo partly drawn),inactive,inactive,inactive,inactive,inactive,1.6 (inactive),0.937,1.33,–
Cc1c(Cl)cccc1S(=O)(=O)Nc1nc(CCN2CCOCC2=O)cs1,inactive,inactive,inactive,inactive,inactive,0.943 (inactive),0.512,0.46,–
C[C@]12CCC3=C4CCC(=O)C=C4CC[C@H]3[C@@H]1CC[C@@]2(O)CC#N,inactive,inactive,inactive,inactive,inactive,1.33 (inactive),1.75,1.39,–
N[C@@H](CCC(=O)O)C(=O)N[C@@H](Cc1c[nH]c2ccccc12)C(=O)O (H-Glu-Trp-OH),inactive,inactive,inactive,inactive,inactive,1.08 (inactive),0.582,0.474,–
Cc1cc(C)c(S(=O)(=O)N(CCc2cccc(Br)c2)Cc2ccc(-c3cccc(S(C)(=O)=O)c3)cc2)c(C)c1,inactive,inactive,inactive,inactive,inactive,0.662 (inactive),0.747,0.467,–
CCOc1ccc(Cc2cc([C@@H]3O[C@H](CO)[C@@H](O)[C@H](O)[C@H]3O)ccc2Cl)cc1,inactive,inactive,inactive,inactive,inactive,1.26 (inactive),1.31,1.52,–
COc1cc(OCc2cccc(-c3ccccc3)c2C)cc(OC)c1CN1CCCC[C@H]1C(=O)O,inactive,inactive,inactive,inactive,inactive,-0.024 (inactive),-0.135,-0.37,–
O=C(NO)c1cnc(N2C[C@H]3C[C@@H]2CN3c2cc(C(F)(F)F)ccn2)nc1,4.66 µM (active),2.95 µM (active),2.95 µM (active),inactive,inactive,-1 (inactive),-1.23,-1.32,–
Nc1nc(OC(c2ccc(-c3cccc(F)c3)cc2)C(F)(F)F)cc(-c2ccc(C[C@@H](N)C(=O)O)cc2)n1 (stereo partly drawn),inactive,18.6 µM (active),20.9 µM (active),inactive,inactive,1.03 (inactive),1.4,1.67,–
CCOc1cc(/C=C2/C(=O)N(c3ccccc3)N=C2C)cc(Cl)c1OCC(=O)OC,inactive,inactive,inactive,inactive,inactive,1.36 (inactive),1.44,0.891,–
Cc1nnn(C)c1-c1cnc2c3ccc(C(C)(C)O)cc3n([C@H](c3ccccc3)C3CCOCC3)c2c1,inactive,0.0074 µM (active),0.0093 µM (active),18.3 µM (active),16.1 µM (active),–,-1.84,-2.14,0.549 µM (active)
C[C@H](Nc1nc(N[C@H](C)C(F)(F)F)nc(-c2cccc(Cl)n2)n1)C(F)(F)F,inactive,inactive,inactive,inactive,inactive,-0.138 (inactive),0.592,0.804,–
O=C(Nc1ccccc1)Nc1ccc(-c2ccc(C(=O)[C@@H]3CCC[C@H]3C(=O)O)cc2)cc1,inactive,inactive,inactive,inactive,12.8 µM (active),1.01 (inactive),0.577,0.797,–
